PubChem BioAssay (NCI)
About 79,000 compounds went through this panel and 15% of them were active in at least one assay; those are over-represented in the sample as a whole. Activity calls are given as the source filed them. No stated cut-off is given here; in the data, active means growth inhibition above about 70%; inactive means the rest.

Key:
[1] = NCI Yeast Anticancer Drug Screen. Data for the rad52 strain (AID 147);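 further: 0% = growth of vehicle-treated control cultures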; conditions: S. cerevisiae rad52 mutant growth inhibition, hits give high values
Method in brief: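 The repair-mutant yeast strain was incubated with compounds, then growth was read and inhibition derived relative to vehicle.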

[2] = NCI Yeast Anticancer Drug Screen. Data for the wt1 strain (AID 149);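 further: 0% = growth of vehicle-treated wt1 cultures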; conditions: S. cerevisiae wt1 strain (SPY 50644) growth inhibition, hits give high values
Method in brief: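 wt1 strain grown with compound or vehicle; inhibition taken from the growth difference.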

[3] = NCI Yeast Anticancer Drug Screen. Data for the rad50EPP+ strain (AID 151);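 further: 0% = growth of vehicle-treated control cultures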; conditions: S. cerevisiae rad50 mutant strain, hits give high values
Method in brief: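 Vehicle-normalised growth inhibition; rad50EPP+ yeast strain, altered in DNA damage repair, compound-treated.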

[4] = NCI Yeast Anticancer Drug Screen. Data for the mgt1 strain (AID 153); conditions: S. cerevisiae mgt1 mutant growth inhibition, hits give high values
Method in brief: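 Vehicle-normalized growth inhibition is determined in mgt1 yeast, a strain selected for a defined alteration in DNA repair or cell cycle control.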

[5] = NCI Yeast Anticancer Drug Screen. Data for the rad50 strain (AID 155);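 further: 0% = growth of vehicle-only cultures of the same strain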; conditions: S. cerevisiae rad50 strain growth inhibition, hits give high values
Method in brief: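 DNA repair mutant yeast, compound exposure, growth read-out; inhibition is taken relative to vehicle.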

[6] = NCI Yeast Anticancer Drug Screen. Data for the mec2-1 strain (AID 157); conditions: S. cerevisiae mec2-1 strain, hits give high values
Method in brief: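 Mutant yeast (mec2-1) grown with compound; growth inhibition relative to vehicle control reported.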

[7] = NCI Yeast Anticancer Drug Screen. Data for the rad14 strain (AID 159);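 further: 0% = growth of vehicle-treated control cultures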; conditions: S. cerevisiae rad14 strain growth inhibition, hits give high values
Method in brief: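 DNA repair-defective yeast, compound-exposed; % growth inhibition derived by comparison with vehicle-treated controls.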

[8] = NCI Yeast Anticancer Drug Screen. Data for the CLN2oe strain (AID 163);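 further: 0% = growth of vehicle-only control cultures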; conditions: S. cerevisiae CLN2oe strain, hits give high values
Method in brief: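 Compounds are applied to yeast harbouring a defined cell-cycle control change; reduced growth compared with vehicle-treated controls gives the value.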

[9] = NCI Yeast Anticancer Drug Screen. Data for the cln2 rad14 strain (AID 165);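 further: 0% = growth equal to vehicle treated cultures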; conditions: S. cerevisiae cln2 rad14 strain, hits give high values
Method in brief: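 Readout is yeast growth inhibition versus vehicle-treated controls, using a strain with cln2 and rad14 alterations exposed to compound.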

[10] = NCI Yeast Anticancer Drug Screen. Data for the bub3 strain (AID 167); conditions: S. cerevisiae bub3 mutant strain, hits give high values
Method in brief: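 In this screen, a yeast mutant lacking normal mitotic checkpoint function is challenged with compound. Relative growth versus vehicle gives the inhibition value.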

[11] = NCI Yeast Anticancer Drug Screen. Data for the wt2 strain (AID 169);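 further: 0% = growth of vehicle-treated yeast cultures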; conditions: S. cerevisiae wt2 strain growth inhibition, hits give high values
Method in brief: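 Against vehicle-treated controls, the growth of yeast exposed to each compound was compared, and the inhibition was recorded.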

[12] = NCI Yeast Anticancer Drug Screen. Data for the sgs1 strain (AID 173);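 further: 0% = growth of vehicle-only control cultures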; conditions: S. cerevisiae sgs1 mutant, hits give high values
Method in brief: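 Each compound was added to cultures of the altered yeast strain. Growth was recorded, and inhibition was derived by comparison with vehicle controls.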

[13] = NCI Yeast Anticancer Drug Screen. Data for the mlh1 rad18 strain (AID 175); conditions: S. cerevisiae mlh1 rad18 strain growth inhibition, hits give high values
Method in brief: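 Genetically defined yeast (DNA repair-deficient) exposed to compounds; growth inhibition determined relative to vehicle.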

[14] = NCI Yeast Anticancer Drug Screen. Data for the rad18 strain (AID 177); conditions: S. cerevisiae rad18 mutant growth inhibition, hits give high values
Method in brief: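 Vehicle-treated cultures served as the baseline for scoring compound-induced growth inhibition in DNA-repair-mutant yeast.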

[15] = NCI Yeast Anticancer Drug Screen. Data for the sgs1 mgt1 strain (AID 161);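 further: 0% = growth of cultures given vehicle only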; conditions: S. cerevisiae sgs1 mgt1 strain, hits give high values
Method in brief: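 This yeast growth screen uses a strain with defined DNA-repair lesions; compound-treated growth is compared with vehicle-treated growth.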

[16] = NCI Yeast Anticancer Drug Screen. Data for the mlh1 strain (AID 171);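 further: 0% = growth of vehicle-treated control cultures of the same strain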; conditions: S. cerevisiae mlh1 strain growth inhibition, hits give high values
Method in brief: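 Measured: yeast growth. Reference: vehicle-treated controls. Organism: strain with a defined alteration affecting DNA damage repair or cell cycle control, treated with compound.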

[17] = at 5.0 µM (retest, dose inferred, filed as 0.5)
[18] = at 50.0 µM (retest, dose inferred, filed as 5.0)

Measured: growth inhibition

O=C(COC(=O)c1cc(O)c(O)c(O)c1)c1ccc(-c2ccccc2)cc1
active: [1]; at 100.0 µM 96% | [2]; at 100.0 µM 97% | [3]; at 33.0 µM 91% | [3]; at 100.0 µM 96% | [5]; [18] 94% | [5]; at 100.0 µM 95% | [6]; [18] 95% | [6]; at 100.0 µM 97% | [7]; at 100.0 µM 95% | [8]; at 100.0 µM 83% | [10]; [18] 97% | [10]; at 100.0 µM 97% | [11]; at 100.0 µM 95% | [12]; at 100.0 µM 97% | [13]; [18] 97% | [14]; at 100.0 µM 95%
inactive: [1]; at 1.2 µM -2% | [1]; at 3.7 µM 2% | [1]; at 11.0 µM 8% | [1]; at 33.0 µM 38% | [2]; at 1.2 µM -3% | [2]; at 3.7 µM -3% | [2]; at 11.0 µM -2% | [2]; at 33.0 µM 10% | [3]; at 1.2 µM 6% | [3]; at 3.7 µM 21% | [3]; at 11.0 µM 47% | [4]; at 1.2 µM -1% | [4]; at 3.7 µM -1% | [4]; at 11.0 µM 0% | [4]; at 33.0 µM 46% | [4]; at 100.0 µM 39% | [5]; at 1.2 µM -1% | [5]; at 3.7 µM 1% | [5]; [17] -16% | [5]; at 11.0 µM 11% | [5]; at 33.0 µM 42% | [5]; at 50.0 µM 45.9% | [6]; at 1.2 µM -3% | [6]; at 3.7 µM -3% | [6]; [17] 6% | [6]; at 11.0 µM 3% | [6]; at 33.0 µM 34% | [6]; at 50.0 µM 30.4% | [7]; at 1.2 µM 1% | [7]; at 3.7 µM 1% | [7]; at 11.0 µM 9% | [7]; at 33.0 µM 44% | [8]; at 1.2 µM -6% | [8]; at 3.7 µM -9% | [8]; at 11.0 µM -11% | [8]; at 33.0 µM -1% | [9]; [17] -84% | [9]; [18] -12% | [9]; at 50.0 µM 0.6% | [10]; at 1.2 µM -4% | [10]; at 3.7 µM -3% | [10]; [17] 3% | [10]; at 11.0 µM -3% | [10]; at 33.0 µM 21% | [10]; at 50.0 µM 59.2% | [11]; at 1.2 µM -3% | [11]; at 3.7 µM -5% | [11]; at 11.0 µM -4% | [11]; at 33.0 µM 66% | [12]; at 1.2 µM -1% | [12]; at 3.7 µM 1% | [12]; at 11.0 µM 11% | [12]; at 33.0 µM 63% | [13]; [17] 19% | [13]; at 50.0 µM 40.2% | [14]; at 1.2 µM -1% | [14]; at 3.7 µM 2% | [14]; at 11.0 µM 12% | [14]; at 33.0 µM 58%

O=[N+]([O-])C(=C(Sc1ccccc1)Sc1ccccc1)C(Cl)=C(Cl)Cl
active: [4]; at 100.0 µM 74% | [11]; at 100.0 µM 73% | [16]; at 100.0 µM 74% | [12]; at 33.0 µM 76% | [12]; at 100.0 µM 78% | [13]; [18] 71% | [14]; at 33.0 µM 76% | [14]; at 100.0 µM 74%
inactive: [1]; at 1.2 µM 14% | [1]; at 3.7 µM 30% | [1]; at 11.0 µM 45% | [1]; at 33.0 µM 56% | [1]; at 100.0 µM 59% | [2]; at 1.2 µM 3% | [2]; at 3.7 µM 13% | [2]; at 11.0 µM 25% | [2]; at 33.0 µM 36% | [2]; at 100.0 µM 41% | [3]; at 1.2 µM 9% | [3]; at 3.7 µM 20% | [3]; at 11.0 µM 36% | [3]; at 33.0 µM 49% | [3]; at 100.0 µM 48% | [4]; at 1.2 µM 2% | [4]; at 3.7 µM 17% | [4]; at 11.0 µM 44% | [4]; at 33.0 µM 59% | [5]; at 1.2 µM 4% | [5]; at 3.7 µM 8% | [5]; [17] 5% | [5]; at 11.0 µM 23% | [5]; at 33.0 µM 46% | [5]; [18] 53% | [5]; at 50.0 µM 19.6% | [5]; at 100.0 µM 50% | [6]; at 1.2 µM 12% | [6]; at 3.7 µM 26% | [6]; [17] 22% | [6]; at 11.0 µM 37% | [6]; at 33.0 µM 46% | [6]; [18] 26% | [6]; at 50.0 µM 46.5% | [6]; at 100.0 µM 46% | [15]; [17] 2% | [15]; [18] 53% | [15]; at 50.0 µM 62.6% | [8]; at 1.2 µM 4% | [8]; at 3.7 µM 16% | [8]; at 11.0 µM 26% | [8]; at 33.0 µM 37% | [8]; at 100.0 µM 32% | [9]; [17] 44% | [9]; [18] 33% | [9]; at 50.0 µM 32.8% | [10]; at 1.2 µM 6% | [10]; at 3.7 µM 18% | [10]; [17] -1% | [10]; at 11.0 µM 33% | [10]; at 33.0 µM 45% | [10]; [18] 59% | [10]; at 50.0 µM 60.2% | [10]; at 100.0 µM 50% | [11]; at 1.2 µM 1% | [11]; at 3.7 µM 15% | [11]; at 11.0 µM 39% | [11]; at 33.0 µM 59% | [16]; at 1.2 µM 8% | [16]; at 3.7 µM 19% | [16]; at 11.0 µM 40% | [16]; at 33.0 µM 60% | [12]; at 1.2 µM 13% | [12]; at 3.7 µM 24% | [12]; at 11.0 µM 58% | [13]; [17] 12% | [13]; at 50.0 µM 59.5% | [14]; at 1.2 µM 15% | [14]; at 3.7 µM 43% | [14]; at 11.0 µM 66%
